Test [1] concerns the target T1, Mitogen-activated protein kinase 12 (Homo sapiens) (UniProt P53778).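 Note: values are averaged p38gamma kinase inhibition readings, compounds tested at 1 µM.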
T1 sequence (whole entry): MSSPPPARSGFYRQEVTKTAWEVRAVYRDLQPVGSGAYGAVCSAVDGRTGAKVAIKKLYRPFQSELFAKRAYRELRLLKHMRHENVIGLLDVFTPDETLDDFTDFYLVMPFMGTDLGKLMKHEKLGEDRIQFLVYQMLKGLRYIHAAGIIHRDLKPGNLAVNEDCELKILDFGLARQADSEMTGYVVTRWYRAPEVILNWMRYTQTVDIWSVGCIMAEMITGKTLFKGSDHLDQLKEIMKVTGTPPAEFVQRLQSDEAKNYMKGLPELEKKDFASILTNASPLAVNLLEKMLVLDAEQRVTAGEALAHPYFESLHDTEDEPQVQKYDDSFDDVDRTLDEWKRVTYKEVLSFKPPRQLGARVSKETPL
The following applies: at 1 µM.

Test [2] deals with SRSF protein kinase 1 (Homo sapiens) (UniProt Q96SB4). The following applies: at 0.1 µM.
Sequence of SRSF protein kinase 1 (Homo sapiens) (Q96SB4 whole entry): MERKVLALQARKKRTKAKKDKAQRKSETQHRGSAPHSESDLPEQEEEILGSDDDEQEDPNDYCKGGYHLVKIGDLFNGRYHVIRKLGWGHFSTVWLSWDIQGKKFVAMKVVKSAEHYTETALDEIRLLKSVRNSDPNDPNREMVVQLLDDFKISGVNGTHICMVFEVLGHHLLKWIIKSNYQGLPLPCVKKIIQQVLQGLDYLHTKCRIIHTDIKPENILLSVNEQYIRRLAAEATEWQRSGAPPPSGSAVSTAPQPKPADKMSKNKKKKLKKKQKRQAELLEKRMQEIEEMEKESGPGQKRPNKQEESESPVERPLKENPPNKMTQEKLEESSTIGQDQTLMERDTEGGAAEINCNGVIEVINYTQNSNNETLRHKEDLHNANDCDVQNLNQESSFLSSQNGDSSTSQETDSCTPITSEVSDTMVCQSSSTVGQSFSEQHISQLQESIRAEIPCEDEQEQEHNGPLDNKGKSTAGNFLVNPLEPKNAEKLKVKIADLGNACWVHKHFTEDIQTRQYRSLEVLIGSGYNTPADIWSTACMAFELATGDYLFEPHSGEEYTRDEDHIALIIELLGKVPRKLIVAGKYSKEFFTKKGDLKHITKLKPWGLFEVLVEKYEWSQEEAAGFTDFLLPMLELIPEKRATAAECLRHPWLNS
Test [3] shares this target. The following applies: at 1 µM.
For test [4], the target named is Phosphatidylinositol 4,5-bisphosphate 3-kinase catalytic subunit alpha isoform (Homo sapiens) (UniProt P42336). The following applies: at 0.1 µM.
Sequence of Phosphatidylinositol 4,5-bisphosphate 3-kinase catalytic subunit alpha isoform (Homo sapiens) (P42336 whole entry, canonical isoform): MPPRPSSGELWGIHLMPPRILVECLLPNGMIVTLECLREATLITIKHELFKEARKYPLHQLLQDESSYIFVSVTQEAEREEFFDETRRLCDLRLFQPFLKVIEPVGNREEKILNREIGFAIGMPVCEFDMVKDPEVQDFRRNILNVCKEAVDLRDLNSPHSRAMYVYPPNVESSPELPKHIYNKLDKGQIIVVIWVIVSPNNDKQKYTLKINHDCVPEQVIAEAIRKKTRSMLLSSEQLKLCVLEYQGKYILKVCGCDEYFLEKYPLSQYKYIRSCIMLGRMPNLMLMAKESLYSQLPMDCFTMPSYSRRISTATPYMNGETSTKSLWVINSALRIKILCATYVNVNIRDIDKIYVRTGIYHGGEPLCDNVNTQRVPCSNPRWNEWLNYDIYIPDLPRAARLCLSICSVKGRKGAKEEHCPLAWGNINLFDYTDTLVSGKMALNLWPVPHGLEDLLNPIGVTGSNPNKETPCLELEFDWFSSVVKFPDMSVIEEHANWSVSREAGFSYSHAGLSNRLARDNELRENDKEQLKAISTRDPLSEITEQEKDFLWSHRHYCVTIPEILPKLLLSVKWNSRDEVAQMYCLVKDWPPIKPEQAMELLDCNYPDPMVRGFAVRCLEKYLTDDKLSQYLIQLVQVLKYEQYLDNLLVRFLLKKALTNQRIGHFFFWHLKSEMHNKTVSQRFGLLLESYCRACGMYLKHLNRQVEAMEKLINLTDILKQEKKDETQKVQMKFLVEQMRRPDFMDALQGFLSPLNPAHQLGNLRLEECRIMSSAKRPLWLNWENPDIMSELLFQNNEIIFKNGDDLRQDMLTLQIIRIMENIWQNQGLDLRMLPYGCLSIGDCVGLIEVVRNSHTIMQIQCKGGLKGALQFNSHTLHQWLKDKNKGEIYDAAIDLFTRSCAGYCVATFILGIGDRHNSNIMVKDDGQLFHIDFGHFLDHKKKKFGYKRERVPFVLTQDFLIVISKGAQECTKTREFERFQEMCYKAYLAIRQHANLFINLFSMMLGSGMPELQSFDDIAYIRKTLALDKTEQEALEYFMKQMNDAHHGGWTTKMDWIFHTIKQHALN
Test [5] shares this target. The conditions noted are these: at 1 µM.
Test [6] addresses T2, Phosphatidylinositol 4,5-bisphosphate 3-kinase catalytic subunit delta isoform (Homo sapiens) (UniProt O00329).
T2 sequence (whole entry): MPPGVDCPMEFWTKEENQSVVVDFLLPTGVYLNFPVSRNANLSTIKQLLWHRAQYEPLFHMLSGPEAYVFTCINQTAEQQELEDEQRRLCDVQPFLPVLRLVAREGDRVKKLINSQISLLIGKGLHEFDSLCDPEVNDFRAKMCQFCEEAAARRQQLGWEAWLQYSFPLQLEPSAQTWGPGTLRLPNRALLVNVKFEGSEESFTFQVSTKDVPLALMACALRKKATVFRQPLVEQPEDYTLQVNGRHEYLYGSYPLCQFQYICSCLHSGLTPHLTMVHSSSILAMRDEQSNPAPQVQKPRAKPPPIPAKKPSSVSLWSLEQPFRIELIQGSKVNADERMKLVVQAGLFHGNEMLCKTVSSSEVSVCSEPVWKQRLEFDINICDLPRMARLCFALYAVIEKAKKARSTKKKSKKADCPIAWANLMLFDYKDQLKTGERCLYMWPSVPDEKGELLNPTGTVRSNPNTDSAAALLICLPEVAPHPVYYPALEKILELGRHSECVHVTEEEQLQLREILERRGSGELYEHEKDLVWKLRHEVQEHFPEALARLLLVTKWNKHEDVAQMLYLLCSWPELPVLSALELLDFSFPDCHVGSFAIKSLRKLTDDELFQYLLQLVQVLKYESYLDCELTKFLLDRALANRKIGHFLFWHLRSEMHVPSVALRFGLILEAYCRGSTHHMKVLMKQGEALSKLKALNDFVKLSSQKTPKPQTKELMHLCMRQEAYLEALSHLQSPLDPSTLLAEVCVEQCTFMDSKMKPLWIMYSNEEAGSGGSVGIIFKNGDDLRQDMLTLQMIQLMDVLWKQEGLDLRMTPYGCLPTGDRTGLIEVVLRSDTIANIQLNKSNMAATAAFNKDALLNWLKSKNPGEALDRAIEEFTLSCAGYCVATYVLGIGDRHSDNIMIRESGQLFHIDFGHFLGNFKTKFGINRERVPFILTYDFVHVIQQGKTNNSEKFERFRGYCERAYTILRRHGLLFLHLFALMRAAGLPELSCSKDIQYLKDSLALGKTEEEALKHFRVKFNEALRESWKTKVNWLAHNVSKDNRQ
The conditions noted are these: at 0.1 µM.

The target in test [7] is T2, Phosphatidylinositol 4,5-bisphosphate 3-kinase catalytic subunit delta isoform (Homo sapiens). The conditions noted are these: at 1 µM.
For test [8], the target named is Phosphatidylinositol 4-kinase beta (Homo sapiens) (UniProt Q9UBF8). The following applies: at 0.1 µM.
Sequence of Phosphatidylinositol 4-kinase beta (Homo sapiens) (Q9UBF8 2-816 limits assumed): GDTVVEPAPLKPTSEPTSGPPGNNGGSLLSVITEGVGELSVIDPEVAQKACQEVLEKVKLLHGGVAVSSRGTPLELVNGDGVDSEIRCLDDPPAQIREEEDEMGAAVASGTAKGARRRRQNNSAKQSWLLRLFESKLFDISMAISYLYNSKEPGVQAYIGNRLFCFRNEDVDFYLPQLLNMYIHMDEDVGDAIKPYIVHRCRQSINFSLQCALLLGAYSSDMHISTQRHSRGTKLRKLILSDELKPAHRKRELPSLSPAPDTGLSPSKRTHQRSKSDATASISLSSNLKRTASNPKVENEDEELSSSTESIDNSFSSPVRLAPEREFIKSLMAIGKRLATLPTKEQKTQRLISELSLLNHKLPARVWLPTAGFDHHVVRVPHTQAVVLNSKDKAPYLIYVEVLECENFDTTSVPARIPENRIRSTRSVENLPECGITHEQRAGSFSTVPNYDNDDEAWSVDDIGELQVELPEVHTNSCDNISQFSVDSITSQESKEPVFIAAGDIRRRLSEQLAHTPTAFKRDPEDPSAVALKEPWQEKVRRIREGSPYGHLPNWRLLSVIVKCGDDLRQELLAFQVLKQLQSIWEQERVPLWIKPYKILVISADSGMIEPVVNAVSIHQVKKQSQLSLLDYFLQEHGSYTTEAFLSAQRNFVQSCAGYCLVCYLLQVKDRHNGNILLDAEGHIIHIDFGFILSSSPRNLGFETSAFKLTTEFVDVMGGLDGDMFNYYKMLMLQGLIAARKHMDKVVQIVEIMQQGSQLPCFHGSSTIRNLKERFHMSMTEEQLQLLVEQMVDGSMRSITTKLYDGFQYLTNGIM
For test [9] the target is unchanged. The following applies: at 1 µM.
Test [10] concerns the target Sphingosine kinase 1 (Homo sapiens) (UniProt Q9NYA1). The conditions noted are these: at 0.1 µM.
For test [11] the target is unchanged. The following applies: at 1 µM.
Test [12] addresses T3, Sphingosine kinase 2 (Homo sapiens) (UniProt Q9NRA0).
T3 sequence (whole entry): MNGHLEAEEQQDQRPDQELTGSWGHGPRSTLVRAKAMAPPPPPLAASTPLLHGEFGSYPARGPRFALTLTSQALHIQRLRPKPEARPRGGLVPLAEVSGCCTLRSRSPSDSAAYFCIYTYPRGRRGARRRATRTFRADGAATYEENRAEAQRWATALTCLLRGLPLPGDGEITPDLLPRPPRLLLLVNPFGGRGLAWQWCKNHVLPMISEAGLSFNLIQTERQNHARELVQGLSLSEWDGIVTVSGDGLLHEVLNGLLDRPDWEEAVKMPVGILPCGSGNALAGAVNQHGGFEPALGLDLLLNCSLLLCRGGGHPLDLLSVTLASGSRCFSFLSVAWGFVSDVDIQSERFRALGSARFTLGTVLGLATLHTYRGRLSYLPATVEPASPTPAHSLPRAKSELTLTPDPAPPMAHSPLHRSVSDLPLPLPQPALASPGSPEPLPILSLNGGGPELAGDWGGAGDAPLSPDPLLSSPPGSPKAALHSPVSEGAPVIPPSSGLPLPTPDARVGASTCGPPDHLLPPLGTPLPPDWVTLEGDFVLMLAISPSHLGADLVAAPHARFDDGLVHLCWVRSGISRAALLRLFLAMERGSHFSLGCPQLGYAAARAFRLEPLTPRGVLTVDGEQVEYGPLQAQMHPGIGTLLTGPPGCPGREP
The following applies: at 0.1 µM.

In test [13] the target is Casein kinase II subunit alpha (Homo sapiens) (UniProt P68400). The following applies: at 0.1 µM.
Sequence of Casein kinase II subunit alpha (Homo sapiens) (P68400 whole entry, looked up): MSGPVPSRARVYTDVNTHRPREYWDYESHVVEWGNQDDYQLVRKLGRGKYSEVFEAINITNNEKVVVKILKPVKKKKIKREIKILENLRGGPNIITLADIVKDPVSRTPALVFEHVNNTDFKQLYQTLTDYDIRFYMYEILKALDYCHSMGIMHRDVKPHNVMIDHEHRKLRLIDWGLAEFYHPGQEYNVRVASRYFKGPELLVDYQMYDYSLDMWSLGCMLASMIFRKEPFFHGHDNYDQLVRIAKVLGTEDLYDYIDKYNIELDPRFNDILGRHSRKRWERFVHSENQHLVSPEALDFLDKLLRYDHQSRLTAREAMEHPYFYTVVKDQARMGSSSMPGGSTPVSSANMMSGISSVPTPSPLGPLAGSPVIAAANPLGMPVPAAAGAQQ
The target is the same in test [14]. The following applies: at 1 µM.
Test [15] addresses T4, Inhibitor of nuclear factor kappa-B kinase subunit alpha (Homo sapiens) (UniProt O15111).
T4 sequence (whole entry): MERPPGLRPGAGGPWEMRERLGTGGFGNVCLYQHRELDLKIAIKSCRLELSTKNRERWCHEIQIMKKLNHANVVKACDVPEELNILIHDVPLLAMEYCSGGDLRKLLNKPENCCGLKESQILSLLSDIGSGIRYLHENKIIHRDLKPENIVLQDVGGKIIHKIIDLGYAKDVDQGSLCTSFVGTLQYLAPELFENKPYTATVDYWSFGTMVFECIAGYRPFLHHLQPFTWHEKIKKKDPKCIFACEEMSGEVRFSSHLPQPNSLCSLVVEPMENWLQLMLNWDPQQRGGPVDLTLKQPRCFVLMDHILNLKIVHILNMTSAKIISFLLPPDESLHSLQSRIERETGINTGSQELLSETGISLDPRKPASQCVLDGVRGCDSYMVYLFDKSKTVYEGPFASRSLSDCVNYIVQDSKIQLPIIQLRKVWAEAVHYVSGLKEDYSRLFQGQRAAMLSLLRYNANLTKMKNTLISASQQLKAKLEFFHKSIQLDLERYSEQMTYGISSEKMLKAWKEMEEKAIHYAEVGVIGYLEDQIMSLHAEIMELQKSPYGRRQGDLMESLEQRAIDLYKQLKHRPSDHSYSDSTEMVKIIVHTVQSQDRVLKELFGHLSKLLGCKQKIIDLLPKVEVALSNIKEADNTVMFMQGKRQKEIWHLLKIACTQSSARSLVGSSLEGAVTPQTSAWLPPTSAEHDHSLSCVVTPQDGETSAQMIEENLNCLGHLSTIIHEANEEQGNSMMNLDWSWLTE
The following applies: at 0.1 µM.

The target in test [16] is T4, Inhibitor of nuclear factor kappa-B kinase subunit alpha (Homo sapiens). The conditions noted are these: at 1 µM.
For test [17], the target named is T5, Inhibitor of nuclear factor kappa-B kinase subunit beta (Homo sapiens) (UniProt O14920).
T5 sequence (whole entry): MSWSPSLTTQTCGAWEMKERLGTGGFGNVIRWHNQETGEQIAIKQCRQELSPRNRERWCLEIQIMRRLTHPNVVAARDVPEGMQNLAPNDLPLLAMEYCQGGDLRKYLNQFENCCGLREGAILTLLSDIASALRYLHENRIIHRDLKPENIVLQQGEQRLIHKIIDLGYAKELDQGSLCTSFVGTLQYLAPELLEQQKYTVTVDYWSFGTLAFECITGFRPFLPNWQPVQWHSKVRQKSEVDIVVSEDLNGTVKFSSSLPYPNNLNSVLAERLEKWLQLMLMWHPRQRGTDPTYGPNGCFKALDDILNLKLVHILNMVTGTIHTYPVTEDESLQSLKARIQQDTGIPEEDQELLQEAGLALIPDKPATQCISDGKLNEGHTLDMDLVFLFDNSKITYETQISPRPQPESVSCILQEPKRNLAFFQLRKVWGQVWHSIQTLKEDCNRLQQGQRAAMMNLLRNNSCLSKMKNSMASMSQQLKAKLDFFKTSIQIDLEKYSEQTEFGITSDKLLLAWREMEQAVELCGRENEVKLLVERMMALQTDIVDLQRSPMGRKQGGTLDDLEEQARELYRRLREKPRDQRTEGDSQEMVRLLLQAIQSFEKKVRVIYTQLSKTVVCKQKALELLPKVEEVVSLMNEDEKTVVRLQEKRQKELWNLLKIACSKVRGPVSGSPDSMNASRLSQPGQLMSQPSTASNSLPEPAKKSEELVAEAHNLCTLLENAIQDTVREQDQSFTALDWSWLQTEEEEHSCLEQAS
The conditions noted are these: at 0.1 µM.

Test [18] concerns the target T5, Inhibitor of nuclear factor kappa-B kinase subunit beta (Homo sapiens). The following applies: at 1 µM.
The target of test [19] is T6, Inhibitor of nuclear factor kappa-B kinase subunit epsilon (Homo sapiens) (UniProt Q14164).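 Note: mean inhibition of IKKε reported, from the GSK PKIS dataset.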
T6 sequence (whole entry): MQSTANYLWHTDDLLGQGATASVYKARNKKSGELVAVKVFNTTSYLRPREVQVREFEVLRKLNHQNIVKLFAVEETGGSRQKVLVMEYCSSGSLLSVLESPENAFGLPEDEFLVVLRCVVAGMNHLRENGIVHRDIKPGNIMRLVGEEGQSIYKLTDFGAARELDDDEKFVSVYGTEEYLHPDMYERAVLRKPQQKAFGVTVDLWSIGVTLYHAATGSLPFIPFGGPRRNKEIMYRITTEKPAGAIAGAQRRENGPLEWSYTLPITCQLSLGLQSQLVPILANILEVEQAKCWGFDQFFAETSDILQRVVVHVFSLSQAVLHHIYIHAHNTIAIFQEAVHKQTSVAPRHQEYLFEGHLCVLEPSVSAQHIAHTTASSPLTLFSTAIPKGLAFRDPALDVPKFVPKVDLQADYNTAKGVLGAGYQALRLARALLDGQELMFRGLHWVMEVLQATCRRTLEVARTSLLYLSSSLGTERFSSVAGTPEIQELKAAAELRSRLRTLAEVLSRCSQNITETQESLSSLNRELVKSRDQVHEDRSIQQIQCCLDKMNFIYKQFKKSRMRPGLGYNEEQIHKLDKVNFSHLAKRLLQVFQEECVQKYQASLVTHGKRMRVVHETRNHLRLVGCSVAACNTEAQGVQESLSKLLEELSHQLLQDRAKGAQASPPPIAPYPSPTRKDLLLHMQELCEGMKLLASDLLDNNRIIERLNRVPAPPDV
The conditions noted are these: at 0.1 µM.

For test [20], the target named is T3, Sphingosine kinase 2 (Homo sapiens). The conditions noted are these: at 1 µM.

As a reminder, the inhibition is the change of the read-out against control, counted positive when it falls.

Molecules are shown by their SMILES.

Sequence of Sphingosine kinase 1 (Homo sapiens) (Q9NYA1 whole entry): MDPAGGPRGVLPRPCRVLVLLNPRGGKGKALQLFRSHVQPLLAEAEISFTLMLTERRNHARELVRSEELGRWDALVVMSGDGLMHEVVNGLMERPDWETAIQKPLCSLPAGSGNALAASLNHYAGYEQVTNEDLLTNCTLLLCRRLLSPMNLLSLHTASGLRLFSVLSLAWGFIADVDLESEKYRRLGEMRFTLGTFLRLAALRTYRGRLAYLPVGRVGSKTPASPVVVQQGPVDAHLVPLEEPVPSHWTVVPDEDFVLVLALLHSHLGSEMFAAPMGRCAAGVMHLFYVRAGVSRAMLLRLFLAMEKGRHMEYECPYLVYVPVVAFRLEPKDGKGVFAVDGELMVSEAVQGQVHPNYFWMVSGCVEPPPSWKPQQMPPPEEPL

Regarding `[O-][S+]1CCN(Cc2ccc(-c3ccc4ncnc(Nc5ccc(OCc6ccccc6)c(F)c5)c4c3)o2)CC1`, the inhibition in [1] is 2.56%; in test [2], -2.36%; in test [3], -4.42%; in [4], 1.82%; in test [5], 3.14%; in [6], 2.61%. In addition, the inhibition in test [7] was 5.44%; in test [8], -0.3%; in [9], -1.35%; in test [10], -0.6%; in test [11], -3.44%; in test [12] it was 0.02%. Further, the inhibition in test [13] was -1.48%; in test [14], 1.56%; in test [15], 1.7%; in [16], 1.1%; in [17], 4.51%; in [18], -0.14%. Besides, the inhibition in [19] came to 3.11%.
In the case of `COC(=O)Nc1nc2cc(Oc3ccc(NC(=O)Nc4cccc(C(=O)O)c4)cc3)ccc2[nH]1`, the inhibition was -0.37% in [1]; -0.09% in test [2]; 3.15% in [3]; -0.54% in test [4]; -3.19% in test [5]; -1.33% in test [6]. In addition, the inhibition was -1.97% in test [7]; 2.72% in test [8]; -1.03% in test [9]; 0.94% in [10]; -2.52% in test [11]; 0.52% in [12]. Moreover, the inhibition in test [20] is -0.25%; in [13] it was 1.52%; in test [14], 8.32%; in [15], 5.47%; in test [16], -3.86%; in test [17], 1.26%. Moreover, the figures for the inhibition in test [18] and in test [19] were 2.79% and 3.11%, respectively.
Turning to `NC(=O)c1ccc(-c2nc(-c3ccccn3)c(-c3ccc4c(c3)OCO4)[nH]2)cc1`, the inhibition in test [1] was 1.74%; in test [2], -2.38%; in test [3] it was -2.03%; in test [4], 1.4%; in [5], -0.55%; in [6], 0.37%. Moreover, the inhibition is 2.45% in test [7]; -5.45% in test [8]; -2.85% in test [9]; 3.02% in test [10]; -3.93% in [11]; -0.17% in test [12]. Further, the inhibition is -0.84% in test [20]; 2.1% in test [13]; 4.61% in test [14]; 7.62% in test [15]; 3.19% in test [17]; 3.61% in test [18]. For the same molecule, the inhibition in [19] turned out to be 3.15%.
